Gli-Sufu antag = Gli-Sufu pathway antagonists, primary screen, luciferase luminescence, Sufu-KO-LIGHT cells, uHTS. inhibition, % at 5 µM. Sufu-KO-LIGHT fibroblasts, Gli luciferase reporter luminescence. AID 588413, 2011. 340,000 tested, 0.74% active;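 active = inhibition above about 55%, limit read from the data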
Beta apoptosis = inhibitors of cytokine-induced beta cell apoptosis, primary screen, luminescence; protection from apoptosis, % (no concentration beside the values); 300,000 tested, 0.8% active; AID 435005, 2010; INS-1E cytokine-induced death, ATP luminescence, 48 h; percent of positive-control rescue, neutral wells zero;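 active = Every replicate reaches about 75%, or at least half do and their mean reaches it too, limit read from the data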;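 note: higher means more ATP so stronger rescue from cytokine killing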
Jurkat NFkB inh = inhibitors of induced NF-kB luciferase reporter, primary screen, TCR NF-kB activation inhibitor project, cell-based, luminescence, uHTS; inhibition, % at 4 µM; Jurkat, PMA/ionomycin-induced NF-kB luciferase reporter; 330,000 tested, 0.53% active; in the data active = inhibition above about 50%
697 NFkB inh = inhibitors of PMA/ionomycin-induced NF-kB reporter, 697 cells, primary screen, B-cell NF-kB inhibitor project, cell-based, luminescence, uHTS. 697 B-cell NF-kB luciferase reporter, 16 h. inhibition, % at 4 µM. 330,000 tested, 0.33% active. AID 435022, 2010; in the data active = inhibition above about 35%
Jurkat NFkB conf = PMA/ionomycin-induced NF-kB reporter inhibitors, Jurkat retest, confirmation, T-cell NF-kB inhibitor project, cell-based, luminescence, single concentration; shares compounds with Jurkat NFkB inh; AID 435020, 2010; Jurkat NF-kB luciferase, 16 h; inhibition, % at 4 µM; 2,700 tested, 27% active;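 active = inhibition reaching about 45% at 4 µM in either replicate, limit read from the data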
Each line names hits and unclear results; the compound was inactive in the other large screens (follow-up assays come after a bar, where shown). In the library only some 1.8% were active in any assay of this set; here they are far more common.

CC1CCCCC1NC(=O)CN1C(=O)NC(C)(c2cc(F)ccc2F)C1=O (configuration not stated)	none
Cc1sc2nc(C(C)C)nc(SCC(=O)N3c4ccccc4CC3C)c2c1C (configuration not stated)	none
Cc1ccc2nc(N3CCN(C(=O)c4ccccc4F)CC3)c(C#N)cc2c1	none (no result: Beta apoptosis, Jurkat NFkB inh, 697 NFkB inh)
COc1cccc2cc(-c3csc(NC(=O)CCC(=O)NCCCN4CCC(C)CC4)n3)c(=O)oc12	none | Jurkat NFkB conf inactive
Cc1ccc(-c2nn(-c3ccccc3)cc2C=C2C(=O)CC(C)(C)CC2=O)cc1	none
O=C(COC(=O)c1cccc(S(=O)(=O)N2CCc3ccccc32)c1)NC1CCS(=O)(=O)C1 (configuration not stated)	none
CCOc1cccc2cc(-c3csc(NC(=O)CCC(=O)NCCN4CCCCC4C)n3)c(=O)oc12 (configuration not stated)	none | Jurkat NFkB conf inactive
Cc1cc2cc(CNC(=S)NCc3ccccc3)ccc2n1C	none
O=C(COC(=O)c1cc(S(=O)(=O)N2CCCC2)ccc1O)Nc1ccc(F)cc1F	Jurkat NFkB inh 70.3 | Jurkat NFkB conf inactive
CCN(CC(=O)N1CCC(C(N)=O)CC1)S(=O)(=O)c1cc(Cl)ccc1Cl	none (no result: Beta apoptosis, Jurkat NFkB inh, 697 NFkB inh)
NC(=O)c1ccccc1NC(=O)/C=C/c1ccc(Cl)cc1	none | Jurkat NFkB conf inactive
COc1ccc(C(=O)c2ccc(N(C)C)cc2)c(OC)c1	Jurkat NFkB inh 67.9 | Jurkat NFkB conf 47.0
CN=c1scc(-c2cccs2)n1/N=C/c1ccccc1O	Gli-Sufu antag 81.2, Jurkat NFkB inh 77.5 | Jurkat NFkB conf 81.5
C/C(=N\NC(=O)c1ccncc1)c1ccc(NC(=O)c2ccc(Cl)cc2)cc1	none | Jurkat NFkB conf inactive
O=C(O)/C=C/c1cn(-c2ccccc2)nc1-c1cc2ccccc2oc1=O	none | Jurkat NFkB conf inactive
CCC(=O)N1CCc2cc(OC)c(OC)cc2C1COc1ccc(F)cc1 (configuration not stated)	Jurkat NFkB inh 64.4 (no result: Beta apoptosis) | Jurkat NFkB conf inactive
COc1ccc(-c2c(C)nn3c(N4CCCCCC4)cc(C)nc23)cc1OC	none
N#C/C(=N\Nc1cccc(F)c1)C(=N)N1CCCCCC1	none | Jurkat NFkB conf inactive
C/C(=N\NC(=O)c1ccc(Cl)cc1)c1ccccn1	Gli-Sufu antag 79.7, Beta apoptosis 105.4, Jurkat NFkB inh 98.0 | Jurkat NFkB conf inactive
COc1cc2c(c(OC)c1OC)-c1ccc(NC(=O)c3ccc(F)cc3)c(=O)cc1[C@@H](NC(C)=O)CC2	none
CCOc1cccc2cc(-c3csc(NC(=O)CCC(=O)NCCCN4CCC(C)CC4)n3)c(=O)oc12	none (no result: Gli-Sufu antag) | Jurkat NFkB conf inactive
COc1cc(/C=N/NC(=O)c2ccc(NC(=O)C3CCCCC3)cc2)ccc1O	none
Cc1noc(C)c1NC(=O)N(C)C[C@H]1Oc2ccc(NS(=O)(=O)c3cn(C)cn3)cc2C(=O)N([C@H](C)CO)C[C@@H]1C	none
CC(Cc1ccccc1)C(=O)NCCO (configuration not stated)	none
COC(C(=O)Nc1cc([N+](=O)[O-])ccc1C)c1ccccc1 (configuration not stated)	none
O=C(N/N=C/c1ccccc1)c1[nH]c2ccc(Br)cc2c1-c1ccccc1	Jurkat NFkB inh 57.8 | Jurkat NFkB conf inactive
N/C(=C\C(=O)c1cc(Cl)ccc1O)C(Cl)(Cl)Cl	Jurkat NFkB inh 64.0 | Jurkat NFkB conf inactive
Clc1ccc(SCc2csc(N3CCOCC3)n2)cc1	none
COc1ccc(Br)cc1/C(C)=N/NC1=NCCN1	Jurkat NFkB inh 67.0 | Jurkat NFkB conf inactive
COC(=O)c1nn(-c2ccc3c(c2)CCN3C(C)=O)cc1O	Jurkat NFkB inh 53.2 | Jurkat NFkB conf 66.8
COc1ccc(C(=O)NNC(=O)c2ccccn2)cc1	Jurkat NFkB inh 52.1 | Jurkat NFkB conf 63.1
COc1ccc(NC(=O)c2cccs2)cc1C(=O)N1CCN(c2ccccc2)CC1	Jurkat NFkB inh 52.4 | Jurkat NFkB conf inactive
Cc1cc(C(=O)CSc2nc3ccccc3c(=O)[nH]2)c(C)n1C	none
Cc1oc(-c2ccccc2Cl)nc1CSCC(=O)NC1CCCC1	none
Cc1cc(C2=NNC(=Nc3ccc(S(=O)(=O)N4CCOCC4)cc3)SC2)c(C)n1C	none

Screening results: PubChem BioAssay, several laboratories
